PubChem BioAssay (Tox21)
Inconclusive results are not listed. Calls of active or inactive are those of the source. Calls follow the shape of the full dose curve.
% is scaled to controls: 0 for no effect and ±100 for the full control effect.

These molecules were tested against Progesterone receptor (Homo sapiens) (UniProt P06401) (assay: qHTS assay to identify small molecule agonists of the progesterone receptor (PR) signaling pathway (AID 1346784; also: nearly all actives have a fitted effect of over 30% in size)). Details: PR-UAS-bla HEK293T, beta-lactamase FRET ratio, 16 h; series mostly up to 92.4 µM; activation: at the top concentration.
Progesterone receptor (Homo sapiens), sequence (P06401 whole entry, looked up): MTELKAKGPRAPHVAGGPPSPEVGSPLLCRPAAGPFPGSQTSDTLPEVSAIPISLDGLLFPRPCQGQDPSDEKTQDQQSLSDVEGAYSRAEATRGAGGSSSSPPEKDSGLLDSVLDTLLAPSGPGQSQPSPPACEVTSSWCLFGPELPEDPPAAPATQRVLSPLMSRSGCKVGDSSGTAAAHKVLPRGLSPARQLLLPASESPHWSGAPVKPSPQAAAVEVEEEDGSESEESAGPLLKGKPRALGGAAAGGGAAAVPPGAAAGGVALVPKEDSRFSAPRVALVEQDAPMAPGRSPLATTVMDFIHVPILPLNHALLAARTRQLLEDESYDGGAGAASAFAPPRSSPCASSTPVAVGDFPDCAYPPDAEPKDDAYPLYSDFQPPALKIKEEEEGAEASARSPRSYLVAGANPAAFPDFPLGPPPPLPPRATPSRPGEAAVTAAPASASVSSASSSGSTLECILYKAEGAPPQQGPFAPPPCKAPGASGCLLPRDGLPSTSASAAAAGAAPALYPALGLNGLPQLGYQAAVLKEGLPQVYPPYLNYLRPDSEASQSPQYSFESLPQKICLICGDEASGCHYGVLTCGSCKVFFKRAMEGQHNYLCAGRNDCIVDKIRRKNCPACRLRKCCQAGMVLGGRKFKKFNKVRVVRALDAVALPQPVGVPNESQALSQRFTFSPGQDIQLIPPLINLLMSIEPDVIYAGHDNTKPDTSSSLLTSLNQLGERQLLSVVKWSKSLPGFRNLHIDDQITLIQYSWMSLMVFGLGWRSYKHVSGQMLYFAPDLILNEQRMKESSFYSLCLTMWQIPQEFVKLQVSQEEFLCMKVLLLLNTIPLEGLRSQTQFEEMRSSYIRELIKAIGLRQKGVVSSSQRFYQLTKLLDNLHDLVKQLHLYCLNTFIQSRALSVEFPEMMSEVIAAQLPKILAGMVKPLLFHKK
Text: U.S. Tox21 Program National Center for Advancing Translational Sciences [NCATS] NIH Chemical Genomics Center [NCGC] U.S. Environmental Protection Agency [EPA] National Institutes of Environmental Health Sciences [NIEHS] National Toxicology Program [NTP] U.S. Food and Drug Administration [FDA] […] Endocrine disrupting chemicals (EDCs) and their interactions with steroid hormone receptors like PR causes disruption of normal endocrine function. To identify the compounds that activate PR signaling, a PR-UAS-bla GripTite cell line i.e. PR-UAS-bla HEK 293T (Invitrogen, Carlsbad, CA, USA) containing a beta-lactamase reporter gene under the control of an Upstream Activator Sequence (UAS) was used to screen Tox21 10K compound library.
Tox21 Assay Protocol Summary: PR-UAS-bla HEK 293T cells were dispensed at 3,000 cells/5 uL of assay medium containing 2% charcoal stripped FBS per well into black wall/clear-bottom 1536-well plates using a Multidrop Combi (ThermoFisher Scientific, Waltham, MA) dispenser. After the assay plates were incubated at a 37C and 5% CO2 for 6hr, 23 nL of compounds dissolved in DMSO, positive controls or DMSO only was transferred to the assay plate by a Pintool station (Kalypsys, San Diego, CA). The plates were incubated at 37C and 5% CO2 for 16hr. Then 1 uL of LiveBLAzer B/G FRET substrate was added using a BioRAPTR FRD (Flying Reagent Dispenser, Aurora Discovery, San Diego, CA). After the plates were incubated at room temperature for 2 hours, fluorescence intensity was measured by an Envision plate reader (PerkinElmer, Shelton, CT).
With `Oc1ccc(I)cc1` the “activation” value was -3.78% (inactive).
For `ClCc1ccccc1CCl`, the “activation” value was 0.783% (inactive).
For `O=[N+]([O-])c1cc(Cl)ccc1Cl`, the “activation” value was -0.779% (inactive).
In the case of `S=C(SSC(=S)N1CCCCC1)N1CCCCC1`, the “activation” value is reported as 1.03% [at 42.5 µM] (inactive).
With `CC(C)CCCCCCCOP(=O)(Oc1ccccc1)Oc1ccccc1` the “activation” value was 3.4% (inactive).
For `Nc1ccc(Cl)cc1C(=O)c1ccccc1`, the “activation” value was 0.217% (inactive).
`Cc1cc(C)cc(OP(=O)(Oc2cc(C)cc(C)c2)Oc2cc(C)cc(C)c2)c1` was tested, and the “activation” value was -1.32% (inactive).
`NC(=O)c1ccc(N)nc1` was tested, and the “activation” value was -1.82% (inactive).
With `OC(c1ccc(Cl)cc1)(c1ccc(Cl)cc1)C(Cl)(Cl)Cl` the “activation” value was 0.779% (inactive).
For `Cc1cccc(OP(=O)(Oc2cccc(C)c2)Oc2cccc(C)c2)c1`, the “activation” value was 0.11% (inactive).
With `C[C@@H](Oc1ccc(Cl)cc1Cl)C(=O)O` the “activation” value was -0.694% (inactive).
For `COP(=O)(CCC(=O)NCO)OC`, the “activation” value was -1.08% (inactive).
`C=CCOC(N)=O` was tested, and the “activation” value was -0.0543% (inactive).
In the case of `Cc1cc(SCc2sc(-c3ccc(C(F)(F)F)c(F)c3)nc2C)ccc1OCC(=O)O`, the “activation” value is reported as -14.8% (inactive).
In the case of `CCCCCCCCCCCCCN1CC(C)OC(C)C1` (stereo not given), the “activation” value is reported as -2.23% (inactive).
`COc1ccc(N)cc1N` was tested, and the “activation” value was 28.1% [at 42.5 µM] (inactive).
In the case of `CN(C)c1ccc(N=Nc2ccccc2)cc1`, the “activation” value is reported as -1.07% (inactive).
In the case of `N#CNC#N`, the “activation” value is reported as 0.0523% (inactive).
`Fc1cccc(Cl)c1CCl` was tested, and the “activation” value was -0.0842% (inactive).
With `CC1(C)[C@H](C(=O)O[C@H](C#N)c2cccc(Oc3ccccc3)c2)[C@@H]1/C=C(\Cl)C(F)(F)F` the Potency was “inactive”.
With `N#CCCSCCC#N` the “activation” value was -1.99% (inactive).
For `FC(F)(F)c1cccc(C2=CCN(CCc3ccc4ccccc4c3)CC2)c1`, the “activation” value was -1.02% [at 42.5 µM] (inactive).
With `CC(=O)c1ccc(-c2ccccc2)cc1` the “activation” value was 0.667% (inactive).
`ClC(Cl)=C(Cl)Cl` was tested, and the “activation” value was -0.221% (inactive).
With `CCc1cc(C)cc(CC)c1-c1c(OC(=O)C(C)(C)C)n2n(c1=O)CCOCC2` the “activation” value was 2.36% (inactive).
`CSCCCN=C=S` was tested, and the “activation” value was -3.92% (inactive).
In the case of `CC(C)(C)c1ccc(CSc2cnn(C(C)(C)C)c(=O)c2Cl)cc1`, the “activation” value is reported as 12.2% (inactive).
For `CCCCCCCCCCBr`, the “activation” value was -2.17% (inactive).
In the case of `CCOC(=O)CC(=O)CCl`, the “activation” value is reported as 2.47% (inactive).
In the case of `CC(C)[C@H](C(=O)OC(C#N)c1cccc(Oc2ccccc2)c1)c1ccc(OC(F)F)cc1` (stereo not given in full), the “activation” value is reported as -0.276% (inactive).
In the case of `Oc1ccccc1Br`, the “activation” value is reported as 0.249% (inactive).
For `Cc1cc(Cl)ccc1O[C@H](C)C(=O)O`, the “activation” value was -0.931% (inactive).
With `CC1(c2ccc(Oc3ccccc3)cc2)OC(=O)N(Nc2ccccc2)C1=O` (stereo not given) the “activation” value was -9.54% (inactive).
For `Clc1ccc(Oc2ccccc2)cc1`, the “activation” value was -0.593% (inactive).
In the case of `C[C@]12CC[C@@H]3c4ccc(OC(=O)N(CCCl)CCCl)cc4CC[C@H]3[C@@H]1CC[C@@H]2O`, the “activation” value is reported as 5.92% [at 42.5 µM] (inactive).
With `Brc1c(Br)c(Br)c(Oc2c(Br)c(Br)c(Br)c(Br)c2Br)c(Br)c1Br` the activation was -1.27% [at 19 µM] (inactive).
With `CN(CCCC(=O)c1cccnc1)N=O` the “activation” value was -1.24% (inactive).
With `Cl/C=C\CCl` the “activation” value was -0.624% (inactive).
With `CCCCCCCCCBr` the “activation” value was 0.538% (inactive).
In the case of `COc1cccc(C(=O)CCN[C@@H](C)[C@H](O)c2ccccc2)c1`, the “activation” value is reported as 0.786% [at 42.5 µM] (inactive).
